SMN2 splice enh – increases expression of the SMN2 splice variant; AID 1458; 2.8% of 210,000 active; Potency, µM (titrated, usually from 46.1 µM), for inactives: at the highest dose activity change, positive = activation, usual class: activators; HEK293 SMN2-luciferase splicing reporter, luminescence, 30-36 h; further: % of control where 0% means no effect; nearly all actives have a fitted effect of over 55% in size
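HEK293 cells carry an SMN2 […]–luciferase reporter in which exon 7 inclusion puts luciferase in frame. Cells were plated 10-12 h before compound addition, then incubated 30-36 h at 37C. ONE-Glo luminescence was read; sodium butyrate at 4.5 mM final served as control.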
ELG1 genotoxic – genotoxicity induction in ELG1-luciferase HEK293T cells; 1.3% of 330,000 active; Potency, µM (doses to about 46 µM), for the others: at the highest dose activity change, positive = activation, actives largely listed as activators; HEK293T ELG1-luciferase reporter, luminescence, 16 h; further: % of control where 0% means no effect; nearly all actives have a fitted effect of over 60% in size
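HEK293T cells expressing luciferase-tagged ELG1 were treated with compound or DMSO for 16 hr at 37°C. Luciferase activity was then read after 30 min with ONE-Glo at room temperature; rising signal flags genetic stress.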
KinaseGlo FLuc – Kinase-Glo luciferase inhibition (counter-screen); Q27757; Kinase-Glo luciferase, ATP luminescence, 8 min; 0.28% of 200,000 active; Potency, µM (top dose mostly 38.3 µM), for inactives: at the top dose activity change, negative = inhibition, most hits filed as inhibitors; further: on the % scale 0 is the no-effect control and ±100 the full control effect; nearly all actives have a fitted effect of over 60% in size
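Compound is pinned into ATP-containing buffer (10 uM ATP, imidazole pH 7.2, 7 mM MgCl2). Kinase-Glo luciferase reagent is then added. Light output is recorded following an 8-min room-temperature incubation.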
FLuc counter – firefly luciferase modulation, counter-screen for miR-21 project | P08659 | purified FLuc, Km substrates, luminescence inhibition | Potency, µM (titrated, usually from 57.5 µM), inactives show top-dose activity change, negative = inhibition, usual class: inhibitors | 6.9% of 360,000 active | AID 588342;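 further: plate controls were vehicle for no effect and reference inhibitor for full effect; nearly all actives have a fitted effect of over 55% in size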
Target sequence (P08659 whole entry, looked up): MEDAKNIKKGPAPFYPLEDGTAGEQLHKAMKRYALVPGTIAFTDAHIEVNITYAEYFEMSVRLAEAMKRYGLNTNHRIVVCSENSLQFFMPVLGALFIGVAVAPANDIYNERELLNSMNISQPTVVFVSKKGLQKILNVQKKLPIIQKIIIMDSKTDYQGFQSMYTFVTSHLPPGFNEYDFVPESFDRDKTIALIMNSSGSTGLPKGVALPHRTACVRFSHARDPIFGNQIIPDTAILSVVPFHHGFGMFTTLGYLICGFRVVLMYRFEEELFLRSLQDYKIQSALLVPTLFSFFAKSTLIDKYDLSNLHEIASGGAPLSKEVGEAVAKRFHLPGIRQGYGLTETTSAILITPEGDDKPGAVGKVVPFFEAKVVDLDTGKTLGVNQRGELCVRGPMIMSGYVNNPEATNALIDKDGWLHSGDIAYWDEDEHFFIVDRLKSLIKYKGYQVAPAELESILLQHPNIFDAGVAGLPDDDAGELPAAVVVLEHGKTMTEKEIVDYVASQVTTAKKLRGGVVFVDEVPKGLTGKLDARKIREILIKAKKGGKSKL
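Purified P. pyralis luciferase, 10 nM final, with Km-level 10 uM D-luciferin and 10 uM ATP in 50 mM Tris acetate pH 7.5, 10 mM Mg acetate, 0.01% Tween-20, 0.05% BSA; 6-point qHTS titration about 60 µM downward; luminescence read.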
NPC1 prom act – activates the NPC1 promoter; Huh7 NPC1 promoter luciferase reporter, 24 h; 2.4% of 320,000 active; AID 485313; Potency, µM (titrated, usually from 9.22 µM), for the others: top-dose activation, hits mostly activators; further: % of control where 0% means no effect; nearly all actives have a fitted effect of over 60% in size
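Luminescence read-out of NPC1 promoter-driven luciferase in stably transfected Huh7 cells; compounds delivered in DMSO and left 24 h at 37C, 5% CO2, qHTS titration format.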
Rab9 prom act – Rab9 promoter activation | Huh7 Rab9 promoter-luciferase reporter, luminescence, 24 h | Potency, µM (top dose mostly 9.22 µM), for inactives: top-dose activation, negative = inhibition, hits mostly activators | 2.8% of 320,000 active | AID 485297; further: % of control where 0% means no effect; nearly all actives have a fitted effect of over 60% in size
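Steps: seed 1500 Huh7 Rab9-luc cells per well, rest 2 h at 37 °C; add compound in DMSO; incubate 24 h; add luciferase reagent, 10 min ambient; read luminescence.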
Starred values were filed as active, the others as inactive; ? = inconclusive; · = no result given; [ ] = dose if it differs, or a comment. Hits are enriched below; roughly 7.5% of the tested compounds scored in any of these assays. The call rests on the fitted dose curve; in most records, active means well fitted curve in the direction sought with a large enough effect; inconclusive means small, poorly fitted or top-dose-only effect, or another doubt; inactive means no such curve, though single readings can be large; an effect the other way counts as inactive or inconclusive. Potency means the concentration at half of the fitted maximal effect.

SMILES	SMN2 splice enh	ELG1 genotoxic	KinaseGlo FLuc	FLuc counter	NPC1 prom act	Rab9 prom act
O=c1cc(-c2ccccc2)[nH]n1-c1ccc([N+](=O)[O-])cc1	-9%	-2%	-6%	15µM*	20%	?
Cc1cc(C)n(-c2nc3c(c(=O)[nH]c(=O)n3C)n2CCc2ccccc2)n1	14µM*	-4%	-5%	2%	2%	1%
CCN(CC)C(=O)CSc1nc2ccccc2c(=O)n1Cc1ccco1	·	·	·	-3%	·	·
COC(=O)Cc1c(C)nc2nc(-c3ccc(Cl)cc3)[nH]n2c1=O	4%	?	6%	11µM*	17%	26%
O=C(CNC(=O)c1cn2ccccc2n1)Nc1ccc(F)c(F)c1	·	8.2µM*	·	17µM*	?	2.2µM*
Cc1ccc(OCC(=O)Nc2cccc(O)c2)cc1C	-5%	?	0%	5.4µM*	?	?
CC1Oc2ccccc2C(=O)N(CC(=O)c2ccc3c(c2)OCCO3)C1=O (stereo not given)	·	12%	·	4.8µM*	24%	28%
CCOc1ccc2nc(N3CCCC(C(=O)NCCc4ccc(C)cc4)C3)sc2c1 (stereo not given)	13%	·	·	-18%	·	·
CC(=O)N1c2ccc(S(=O)(=O)NCCC(=O)Nc3ccc(C)c(Cl)c3)cc2CC1C (stereo not given)	·	-5%	·	-1%	0%	-2%
O=C(CS(=O)c1ccc(F)cc1)N1CCOCC1 (stereo not given)	·	-1%	·	-2%	1%	2%
Cc1ccc2oc(Nc3nc(C)cc(C)n3)nc2c1	4%	9%	5%	?	?	3.2µM*
Cc1ccc(-c2cn3nc(C)c(C)nc3n2)cc1	0.5µM*	?	?	0.67µM*	?	0.18µM*
C=CCn1c(=O)c2c(nc3n2CCCN3CCc2ccc(OC)c(OC)c2)n(C)c1=O	·	-6%	·	0%	-7%	2%
CC(C)NC(=O)c1nc2ccccc2s1	·	?	-1%	?	1%	-2%
CCOC(=O)C1(CCCc2ccccc2)CCN(C(=O)c2cc(C)nn2CC)CC1	·	0%	·	2%	-3%	7%
CC1CC(=O)Nc2ccccc2N1C(=O)CSc1ccc2ccccc2n1 (stereo not given)	·	-4%	·	·	·	·
O=C(CSc1nc(-c2ccc(F)cc2)cs1)N1CCOCC1	62%	18µM*	0%	?	29%	?
CN1CCN(c2nc3ccccn3c(=O)c2/C=C(\C#N)S(=O)(=O)c2ccc(Cl)cc2)CC1	·	-1%	·	-2%	-1%	-6%
CC1CN(C(=O)c2ccncc2)CC(C)O1 (stereo not given)	2%	-4%	0%	2%	?	-5%
O=C(CC1S/C(=N/N=C/C=C/c2ccccc2)NC1=O)Nc1ccc(C(=O)O)cc1 (stereo not given)	-6%	-11%	2%	13µM*	-4%	-3%
CCOC(=O)c1c(C)[nH]c(N=Nc2cc(C(=O)O)cc(C(=O)O)c2)c1C	·	2%	·	17µM*	-2%	8%
O=C(Nc1ccc(F)cc1)c1cccc(C(=O)Nc2ccc(F)cc2)c1	·	10%	·	-1%	4%	7%
O=C(Nc1ccccc1)Nc1ccccc1C(=O)NCc1ccccc1	1%	1%	-12%	21µM*	5%	15%
O=C(COC(=O)C1CCC(N2C(=O)C3C4CCC(C4)C3C2=O)CC1)c1ccc(F)cc1 (stereo not given)	·	-20%	·	-1%	0%	-4%
COc1ccccc1N1CCN(C(=O)CC(NC(=O)c2ccccc2Cl)c2ccccc2)CC1 (stereo not given)	·	-2%	·	5%	-3%	-1%
SMILES	SMN2 splice enh	ELG1 genotoxic	KinaseGlo FLuc	FLuc counter	NPC1 prom act	Rab9 prom act
Cc1ccc(NC(=O)CCS(=O)(=O)c2ccc3nc(C)sc3c2)c(C)c1	·	·	·	0%	·	·
Cc1ccc(C(=O)NCC(=O)OCC(=O)c2ccc3c(c2)OCCO3)cc1C	-6%	12%	-4%	21µM*	7%	8%
Cc1ccc2nc(CSc3nc(C)cc(C)c3C#N)[nH]c2c1	4.5µM*	?	-1%	3.4µM*	12%	?
Cc1ccc(CNC(=O)COC(=O)c2ccc(Br)o2)cc1	·	3%	·	·	-1%	1%
Cc1ccc(C)c(CSc2c(C(C)C)cnc3c2c(=O)n(C)c(=O)n3C)c1	·	·	·	-12%	·	·
O=C(NC1CC1)c1cc(-c2cccs2)on1	·	·	·	11µM*	·	·
Cc1ccc(-c2nn(CC(=O)Nc3cccc(C(F)(F)F)c3)c(=O)c3ccccc23)cc1	-19%	·	·	3%	·	·
COc1ccc(-n2cnc3cc(C(=O)NCCC4=CCCCC4)ccc32)cc1	·	·	·	-3%	·	·
COc1ccc(C(=O)O/N=C(\C)c2nccs2)cc1	·	1%	13µM*	0.48µM*	-2%	15%
COc1ccc(-c2csc(Nc3cc(C)ccn3)n2)cc1OC	·	5%	·	11µM*	?	?
CCOC(=O)c1ccc(N2C(=O)c3[nH]nc(-c4ccc(C)cc4)c3C2c2cccs2)cc1 (stereo not given)	-12%	·	·	1%	·	·
CN[C@@H]1NC(=O)c2ccccc2N1Cc1ccc(F)cc1	-6%[9.22 µM]	·	-4%[7.66 µM]	·	·	·
N#CCCN1CCN(C(=S)c2ccc(-c3cccc(Cl)c3)o2)CC1	20%	?	-5%	19µM*	22%	?
O=C(Nc1cc2c(oc1=O)CCCC2=O)c1ccccc1	13%	1%	3%	-9%	-3%	-4%
COc1cccc(Nc2nc3ccccc3nc2NS(=O)(=O)c2ccc(NC(C)=O)cc2)c1	·	16%	·	24µM*	-3%	-5%
COC(=O)CNC(=O)C1(C)C=CCN1C(=O)c1ccccc1 (stereo not given)	11µM*	?	-1%	15µM*	15%	?
CC(=O)N1CC=CC1(CC(C)C)C(=O)NCC1CC1 (stereo not given)	?	·	-1%	·	·	·
COCc1cc(C)nc2sc3c(c12)NC(c1ccccc1C(=O)O)N(c1cccc(C(F)(F)F)c1)C3=O (stereo not given)	-6%	·	·	?	·	·
CCOC(=O)c1c(NC(=O)Cc2coc3cc(C)ccc23)sc2c1CCCC2	3%	·	·	-12%	·	·
COc1ccc(-n2nc(C(=O)NCC(=O)N3CCN(c4ccccc4F)CC3)c3ccccc3c2=O)cc1OC	·	6%	·	0.95µM*	?	28%
O=C(NN=C1CCCCCC1)c1cc(-c2ccccc2)nc2ccccc12	13%	2%	-3%	17µM*	-9%	-4%
COc1ccc(OC)c(NC(=O)c2cccc(NC(=O)c3ccccc3)c2)c1	·	-3%	·	17µM*	-1%	19%
CCCC(=O)Nc1ccc(C#Cc2ccccc2)cc1	?	?	-1%	4.8µM*	1.6µM*	2.8µM*
O=C(Nc1cccc(-c2nn[nH]n2)c1)c1ccc(Cl)s1	·	1%	·	15µM*	-1%	5%
O=C(COC(=O)CC1CCCC1)Nc1ccccc1[N+](=O)[O-]	·	-1%	·	?	-4%	-1%
COc1ccc(Br)cc1CNC(=O)c1cc(=O)[nH]c2ccc(S(=O)(=O)N3CCCCC3C)cc12 (stereo not given)	·	·	·	6%	·	·

High-throughput results (PubChem BioAssay)
